Reference: the supplement of paper PMC13380429

Test system: Vero E6 infected with SARS-CoV-2
Experiment: inhibition of SARS-CoV-2 cytopathic effect; higher = more antiviral protection, active = above 15
Conditions: 48 h

Measured: inhibition of SARS-CoV-2 cytopathic effect

CCOC(=O)N[C@@H]1CC[C@@H]2[C@@H](C1)C[C@H]1C(=O)O[C@H](C)[C@H]1[C@H]2/C=C/c1ccc(-c2cccc(F)c2)cn1 [vorapaxar]
inactive: 1 nM -1.52% | 8.33 nM -0.15% | 100 nM -0.3% | 833.33 nM -0.44% | 10000 nM 0.22%

Cc1cc(OCc2nnc(SC3CCCC3)n2-c2cccnc2)ccc1-c1ccc(S(C)(=O)=O)cc1
inactive: 1 nM -0.48% | 8.33 nM 0.31% | 100 nM 1.82% | 833.33 nM 5.04% | 10000 nM -19.7%

CCNC(=O)N1CCN(CCCC(c2ccc(F)cc2)c2ccc(F)cc2)CC1 [amperozide]
inactive: 1 nM -5.99% | 8.33 nM -8.04% | 100 nM -8.94% | 833.33 nM -7.67% | 10000 nM -9.06%

O/N=C/c1cc[n+](COC[n+]2ccc(/C=N/O)cc2)cc1 [obidoxime]
inactive: 1 nM 1.54% | 8.33 nM -0.64% | 100 nM -1.56% | 833.33 nM -1.59% | 10000 nM -2.39%

CC(=O)S[C@@H]1CC2=CC(=O)CC[C@]2(C)[C@H]2CC[C@@]3(C)[C@@H](CC[C@@]34CCC(=O)O4)[C@H]12 [spironolactone]
inactive: 1 nM -0.66% | 8.33 nM -0.55% | 100 nM -0.37% | 833.33 nM 3.98% | 10000 nM 6.39%

O=c1c(-c2ccc(O)cc2)coc2c([C@@H]3O[C@H](CO)[C@@H](O)[C@H](O)[C@H]3O)c(O)ccc12 [puerarin]
inactive: 1 nM -2.73% | 8.33 nM -3.08% | 100 nM -2.16% | 833.33 nM 2.34% | 10000 nM -0.84%
